Bioassay records: PubChem BioAssay, University of Kansas High Throughput Screening Laboratory
The full list was thinned out, with hits kept by preference.
mHTT CaM bind: mHTT-calmodulin interaction abrogation; AlphaScreen His-mHTT/GST-CaM binding, luminescence; inhibition, % at 15 µM; actives 3.6% (n = 190,000);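 also: 0% = both proteins with DMSO and 100% = one protein alone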
Pf apPOL inh: Pf-apPOL DNA polymerase inhibition. actives 0.25% (n = 210,000). inhibition, % at 10 µM. AID 1794808. Recombinant Pf-apPOL, molecular beacon fluorescence, 1.5 h
* hit, by the source's call; i = inactive; x = not tested or not shown. Rule as the data show it: active = inhibition above about 50%; inactive = the rest.

SMILES | mHTT CaM bind | Pf apPOL inh
COc1cccc2sc(Nc3nnc(-c4cccs4)o3)nc12 | 76* | -265
COc1ccc(CNC(=O)c2nc(C)n(C3CCN(C(C)=O)CC3)c2C)c(OC)c1 | 8 | -4
COc1ccc(-n2ccnc(NC(=O)c3ccc(Cl)cc3)c2=O)cc1 | 12 | 3
CCCNC(=O)C1CCCN(c2cnn(Cc3ccccc3)c(=O)c2)C1 (stereo not given) | 3 | -7
O=C(NC1CCCC1)N1CCC2(CC1)Nc1cc(F)ccc1-n1cccc12 | 29 | -5
CCC(=O)Nc1nc2ccccc2n1Cc1ccc(Cl)cc1 | 72* | -7
O=C(c1ccoc1)N1CCC(c2cc(-c3ccc(F)cc3)n[nH]2)CC1 | 7 | -5
Cc1ccc(CNC(=O)C2CCN(c3cc(C(=O)Nc4ccccc4F)ccn3)CC2)cc1 | 1 | 3
CC1=NN(c2cccc(F)c2)C(=O)/C1=C/c1ccc(N(C)C)cc1 | 10 | -10
Cn1ccc2c(N(c3ccccc3)C3CCCCC3)cc3c(c21)C1CCC3O1 (stereo not given) | 24 | -5
O=C(NCCCN1CCCc2ccccc21)C1CCc2nc(N3CCCCC3)ncc2C1 (stereo not given) | 54* | -4
CC(Sc1ccc(Cl)cc1)C(N)=O (stereo not given) | 1 | -9
Cc1cccc(C)c1OCC(=O)N1CCCCC1CCN1CCCCCC1 (stereo not given) | 2 | -9
CCN(CC)c1ccc(C2N(c3cc(Cl)ccc3OC)C(=O)C3CCCN32)cc1 (stereo not given) | 75* | -1
O=C(O)Cn1c2ccccc2c2nnc(SCC(=O)Nc3cccc(Br)c3)nc21 | 25 | -3
COc1ccc(N2C[C@H](Cc3ccccc3)[C@@H](CC(=O)Nc3ccccc3)C2=O)cc1 | 74* | 0
O=C(c1ccc([N+](=O)[O-])cc1)N1N=C(C(F)(F)F)CC1(O)c1ccncc1 (stereo not given) | 26 | -6
CCOc1ccc(Nc2nc(-c3ccc(C)c(C)c3)cs2)cc1 | 25 | -9
Cn1c(C(=O)NCCN2CCCCC2)cc2c1CCN(Cc1ccc(F)cc1)C2 | 47 | 2
COc1ccc(C=C2CCCC(=Cc3ccc(OC)cc3)C2=O)cc1 | 17 | -1
COc1cccc(C2CC(c3ccc(Cl)cc3Cl)Nc3nc(N)nn32)c1 (stereo not given) | 52* | 2
O=C(Nc1nc2n(n1)C(c1ccccc1)C=C(c1ccccc1)N2)c1ccco1 (stereo not given) | 67* | -7
Cc1ccccc1N1C(=O)NC(=O)/C(=C\c2cn(CC(=O)Nc3ccccc3)c3ccccc23)C1=O | 64* | 0
O=C(CC(=O)c1ccccc1Cl)c1ccccc1O | 50* | 0
COc1ccc(CC(=O)Nc2ccc(Nc3ccccc3)cc2)cc1OC | 62* | -7
SMILES | mHTT CaM bind | Pf apPOL inh
O=C1CCCC2=C1C(c1ccc(OCc3ccccc3F)c(Cl)c1)C1=C(CCCC1=O)N2 | -6 | -4
CC(C)C(=O)NC(c1ccccc1Cl)c1ccc2cccnc2c1O (stereo not given) | 100* | 8
CC1=NN(C(=O)c2ccccc2Br)C(O)(c2ccccc2)C1 (stereo not given) | 1 | -3
O=C(Nc1cccc(Cl)c1)c1cccc([N+](=O)[O-])c1 | 92* | -16
O=[N+]([O-])c1ccc(C=NC2=NN(c3ccccc3)CC2)cc1 | 59* | 3
CCCN1CCN(c2ncc3c(n2)CCN(Cc2ccc(N(C)C)cc2)C3)CC1 | 53* | -4
O=c1/c(=C/c2ccccc2Cl)sc2nc(-c3cccs3)nn12 | -2 | 5
CC(=O)Nc1ccc(Nc2nnc(-c3ccc(O)cc3)c3ccccc23)cc1 | 33 | -71
Cc1cc(N2C(=O)c3ccc(C(=O)N4CC=C(c5ccccc5)CC4)cc3C2=O)no1 | 51* | -3
C=CCNC(=O)Cc1ccc([N+](=O)[O-])cc1 | 0 | -9
O=[N+]([O-])c1ccc(N2CCNCC2)cc1NC1C2CC3CC(C2)CC1C3 (stereo not given) | 82* | 0
Cc1ccc(C)c(C2CC(c3ccc(F)cc3)=NN2C(=O)CN2CCOCC2)c1 (stereo not given) | 50* | 2
O=C(c1ccccc1Cl)N1CCN(c2ccc(C(F)(F)F)cc2[N+](=O)[O-])CC1 | 23 | -5
COc1cccc(C(=O)Nc2c3c(nn2-c2cccc(C)c2)CSC3)c1 | 53* | -80
Cc1cccn2c(=O)c3c(nc12)CCCC3 | -1 | x
CCN1C(=Cc2c3ccccc3cc[n+]2CC)C=Cc2ccccc21 | 63* | 0
O=c1c2cn[nH]c2nc(SCc2ccc(C(F)(F)F)cc2)n1-c1ccccc1 | 63* | -16
COc1cccc(CNC(=O)c2ccn3c(-c4ccc(F)cc4)nnc3c2)c1 | -3 | -6
Cc1cc(C)c(S(=O)(=O)N2CCCC(C)(C(=O)NCc3ccc(F)cc3)C2)cc1C (stereo not given) | 61* | 0
CN(C)S(=O)(=O)c1ccc(C(=O)Nc2ccc(I)cc2)cc1 | -5 | -2
Cc1cc2c(cc1C)-c1c(ssc1=Nc1ccc(S(N)(=O)=O)cc1)C(C)(C)N2 | 20 | x
N#CCc1ccc(NC(=O)COc2cccc(Cl)c2Cl)cc1 | 5 | -9
O=[N+]([O-])c1ccccc1S(=O)(=O)NC1CCCCCC1 | 6 | -12
CCC(=O)Nc1ccc(NC(=O)COc2ccc(Cl)cc2Cl)cc1 | 5 | 3
COCCn1c(=N)c(C(=O)NCCc2ccccc2)cc2c(=O)n3ccccc3nc21 | -3 | 6
SMILES | mHTT CaM bind | Pf apPOL inh
Cc1ccccc1Cc1c(C)nc2c(C(=O)NC(C)C)cnn2c1C | 71* | -13
CC1CCN(C(=O)c2cccc(Nc3ncc(-c4cccc(F)c4)cn3)c2)CC1 | 27 | 0
O=C(Nc1ccc(N2CCN(C3CCCCC3)C2=O)nc1)c1ccccc1 | -5 | 1
Cc1oc(C2CCN(C(=O)c3ccc(F)c(F)c3)CC2)nc1C(=O)N(C)C | 5 | 0
COc1ccc(Cl)cc1S(=O)(=O)NCC(c1cccn1C)N1CCCC1 (stereo not given) | -2 | -7
Cc1cccc2nnc(N3CCCC(C(=O)NCc4cc(F)cc(F)c4)C3)n12 (stereo not given) | 20 | -7
CN1c2ccc(F)cc2C(=O)NC12CCN(C(=O)c1ccccc1Cl)CC2 | -5 | -2
CC1CCN(c2ncc3c(n2)CCN(Cc2ccc(OC(C)C)cc2)C3)CC1 | 41 | 2
Cc1nn(-c2cccc(Cl)c2)c(C)c1-c1cccc([N+](=O)[O-])c1 | 26 | -4
COc1ccc(C)cc1N1CCN(S(=O)(=O)c2ccccc2)C(C)C1=O (stereo not given) | -9 | -3
CCc1noc(-c2cccn2Cc2cccc(OC)c2)n1 | -44 | 2
CCOc1cc(/C=C2/C(=O)ON=C2C)ccc1OCc1ccc(Cl)cc1 | -5 | -7
COc1ccc(-n2nc(C(=O)NCCc3ccc(OC)c(OC)c3)c3ccccc3c2=O)cc1 | 28 | -24
Cc1cccc(-n2c(C)nc3cc(C(=O)NC4CCCC4)ccc32)c1 | 7 | 29
COc1ccc(-c2coc3c(CN4CCN(C)CC4)c(O)ccc3c2=O)cc1 | 4 | -5
COc1ccc(C2=N/C(=C/c3ccccc3[N+](=O)[O-])C(=O)O2)cc1 | -2 | -3
Cc1ccc(C(=O)N2CCC(C(=O)N3CCN(c4ccccc4F)CC3)CC2)cc1 | 6 | 57*
N#CC(=Cc1ncc(C(F)(F)F)cc1Cl)S(=O)(=O)c1ccccc1Cl | x | -8
COCCn1c(C2CCN(C(=O)Nc3cccc(F)c3)C2)nc2cccnc21 (stereo not given) | -1 | -8
CC(C)(C)c1cc(CCC(=O)NNC(=O)c2ccco2)cc(C(C)(C)C)c1O | 7 | 1
Cc1ccnc(NS(=O)(=O)c2ccc(NC(=O)CSc3nc(C)cc(=O)[nH]3)cc2)n1 | -3 | -2
CC(=O)N1CCN(c2nc3c(s2)CC(C(=O)NCc2ccc(Cl)cc2)CC3)CC1 (stereo not given) | 24 | -4
C=C1C2(C(=O)Nc3ccc(Cl)cn3)CCC(C2)C1(C)C (stereo not given) | -1 | -4
CC1=Nc2ccccc2NC(=O)C1Cc1ccccc1 (stereo not given) | 91* | -9
Cc1ccc2n1CCN(C(=O)Nc1cccc(C(F)(F)F)c1)C2C(C)C (stereo not given) | 74* | -3
